# Reference: PubChem BioAssay (NCATS)
# Results filed as inconclusive are left out. Entries that show only a call come without a potency. The source made the active and inactive calls. The call rests on the fitted dose curve; in most records, active means well fitted inhibition curve with a large enough effect; inconclusive means small, poorly fitted or top-dose-only effect; inactive means flat fitted curve, though single readings scatter.
# Test system: NIH3T3
# Experiment: qHTS assay to identify novel small-molecules to repurpose for Merkel cell carcinoma treatment (AID 1296009); further: nearly all actives have a fitted effect of over 60% in size
# Conditions: MCC and control cell lines, CellTiter-Glo viability, 72 h; series mostly up to 44.8 µM
# Excerpt: MCC is a rare and aggressive neuroendocrine skin cancer with limited treatment options. Approximately 80% of MCCs have the Merkel cell polyomavirus (MCPyV) DNA integrated into the host genome (virus-positive: VP-MCC) and viral oncogenes drive oncogenesis. The remaining MCCs are virus-negative (VN-MCC) and are caused by UV mutagenesis. To identify novel treatments for VP-MCC and/or VN-MCC we screened three VP-MCC cell lines (WAGA, MKL-1, MKL-2), three VN-MCC cell lines (MCC-13, MCC-26, UISO), and four immortalized, non-transformed control cell lines (HaCaT, HEK293T, CRL7250, NIH-3T3) against ~2,400 compounds in the NCGC Pharmaceutical Collection (NPC) and ~1,900 compounds in the Mechanism Interrogation PlatE (MiPE). Using cell viability as a readout (CellTiter-Glo assay) we found both overlapping and distinct drugs that can be repurposed for the treatment of VP-MCC and VN-MCC.
# A high-throughput screen was conducted in 1536-well white flat bottom plates (Corning) on a Kalypsys robotic system. Cell lines WAGA, MKL-1, MKL-2, MCC-13, MCC-26, UISO, HaCaT, HEK293T, CRL7250, and NIH-3T3 were screened against 2 small molecule annotated drug libraries NPC and MIPE in dose response (8 and 11 pt. respectively) measuring cell viability after 72 hours of incubation. […] A 1,536 pintool (Kalypsys) was used to transfer 23 nL of compound in DMSO to the 1,536-well assay plates. After 72 hr incubation at 37 degree celsius, 2.5 uL of CellTiter-Glo (Promega) was dispensed into each well using a BiorapTR. Plates were incubated at room temperature for 10 min, transferred to a ViewLux (PerkinElmer) and the luminescence was recorded using an exposure time of 2 seconds. Relative luminescence units (RLUs) were normalized to in-plate controls (no cells as a positive (cytotoxicity) control, DMSO as negative control) and the normalized data was processed using NCATS in-house software.
SMILES,Potency,outcome
CCn1c(-c2nonc2N)nc2c(C#CCO)ncc(OCCCN)c21,inactive,–
O=C(NCC1(N2CCN(c3ccccc3)CC2)CCOCC1)c1cccnc1Sc1ccccc1,inactive,–
O=c1[nH]cnc2c([C@@H]3N[C@H](CO)[C@@H](O)[C@H]3O)c[nH]c12,inactive,–
CN(C)C(CCOc1cccc2ccccc12)c1ccccc1 (stereo not given),inactive,–
Cc1c(Cl)cccc1S(=O)(=O)Nc1nc(NCCc2ccccc2)nc2c1CN(Cc1ccccc1)CC2,inactive,–
COc1ccc2c(c1O[C@H]1CCNC1)CCC2,inactive,–
CC(=O)NC(C(=O)O[C@H]1CCC(C)(C)[C@@H]2CC=C3C(=O)OCC3(O)[C@@]12C)C(C)C (stereo not given in full),inactive,–
CCC(C)C(=O)OC12C(OC(C)=O)C(C)C3(O)C(C=C(CO)CC4(O)C(=O)C(C)=CC43)C1C2(C)C (stereo not given),inactive,–
C=C1CCC2C(C)(C)CCCC2(C)C1CC/C(C)=C\CO (stereo not given),inactive,–
COc1cc2c(cc1OCCCN1CCCC1)N=C(N)C21CCC1,inactive,–
Cc1cc(OCCCS(C)(=O)=O)cc(C)c1-c1cccc(COc2ccc3c(c2)OCC3CC(=O)O)c1 (stereo not given),inactive,–
CC#C[C@@H](CC(=O)O)c1ccc(OCc2ccc(CN3CCC4(C=Cc5ccccc54)CC3)s2)cc1,inactive,–
C/C=C(\C)C(=O)OC1C=C(C)CC(OC(=O)c2ccc(O)cc2)C2C1(C)CCC2(O)C(C)C (stereo not given),inactive,–
N#Cc1cc(C2=Nc3ccc(Br)cc3NC(=O)C2)ccn1,inactive,–
Cc1cc(C)c(S(=O)(=O)n2cc(C)cc2C)c(C)c1,inactive,–
COCC(c1ccc(C(F)(F)F)cc1)N1CCN(C2(C)CCN(C(=O)c3c(C)ncnc3C)CC2)CC1C (stereo not given),inactive,–
COc1ccccc1-c1ccc(-c2cn(C(=O)N3CCCCC3Cc3ccccc3)nn2)cc1 (stereo not given),inactive,–
CC1(C)CCC(C)(C)c2cc(C#Cc3ccc(C(=O)O)cc3)ccc21,inactive,–
CCC[C@@]1(CCc2ccccc2)CC(O)=C([C@H](CC)c2cccc(NS(=O)(=O)c3ccc(C(F)(F)F)cn3)c2)C(=O)O1,inactive,–
CC(=O)O[C@@H]1CC[C@@]2(C)C(CC[C@]3(C)C2[C@H](O)C=C2[C@H]4[C@@H](C)[C@H](C)CC[C@]4(C)CC[C@]23C)[C@@]1(C)C(=O)O (stereo not given in full),inactive,–

SMILES,Potency,outcome
C=C1CO[C@@]2(O[C@H]3CC4C5CC=C6C[C@@H](O)C[C@@H](O[C@@H]7OC[C@H](O)[C@H](O[C@@H]8OC[C@@H](O)[C@H](O)[C@H]8O)[C@H]7O[C@@H]7O[C@@H](C)[C@H](OC(C)=O)[C@@H](OC(C)=O)[C@H]7OC(C)=O)[C@]6(C)C5CC[C@]4(C)[C@@H]3[C@@H]2C)[C@@H](O)[C@H]1OC1OC(C)C(O)C(O)C1O (stereo not given in full),–,inactive [at 9.27 µM]
C=C1C(=O)OC2C1CCC1(C)C(O)CC=C(C)C21 (stereo not given),inactive,–
CC(=O)OC1C(OC(=O)c2ccccc2)C2C(C)(C)CCC(OC(C)=O)C2(C)C23CCC(C)(C2)C(=O)CC13 (stereo not given),inactive,–
COc1cc2nc(N3CCN(C(=O)COc4c(OC)cccc4C(C)C)CC3)nc(N)c2cc1OC,inactive,–
CN(C)S(=O)(=O)c1ccc(NC(=S)N2CCC(C(O)(c3ccccc3)c3ccccc3)CC2)cc1,inactive,–
Cc1cc(F)ccc1[C@H]1C[C@@H](N2CCN3C(=O)CC[C@H]3C2)CCN1C(=O)N(C)[C@H](C)c1cc(C(F)(F)F)cc(C(F)(F)F)c1,inactive,–
CCOC(=O)CCNc1cc(N2CCc3ccccc3CC2)nc(-c2cccnc2)n1,inactive,–
C=C(COC(=O)C(O)C(O)CN)C12OC1C1(C)C(=CC2=O)C(O)C(O)CC1C (stereo not given),inactive,–
COc1ccc(CCN(C)CCCOc2nsc(-c3ccccc3)n2)cc1OC,inactive,–
C=C(C(=O)OC)[C@@H]1CC=C2C=CC(=O)[C@H](C)[C@@]2(C)C1,inactive,–
N[C@@H]1c2cccnc2[C@H](OC(=O)N2CCC(n3c(=O)[nH]c4ncccc43)CC2)CC[C@H]1c1cccc(F)c1F,inactive,–
COC(=O)CC(O)CC(O)/C=C/c1c(C)ccc2c1C(OC(C)=O)CC(C)C2 (stereo not given),inactive,–
COc1cc(O)cc(OC2OC(CO)C(O)C(O)C2O)c1 (stereo not given),inactive,–
COc1cc2ncnc(Nc3cccc(I)c3)c2cc1OC,inactive,–
C=C1CC[C@@H]2[C@](C)(CO)[C@H](O)CC[C@@]2(C)[C@@H]1CC(O)C1=CCOC1=O (stereo not given in full),inactive,–
C=C1CCN([C@H](C)[C@](O)(Cn2cncn2)c2ccc(F)cc2F)CC1,inactive,–
COC(=O)c1ccc2c(c1)[nH]c1ncnc(NCCCN3CCCCC3)c12,inactive,–
CC[N+]1(C/C2=C/CCCCCC2)CCC(NC(=O)C2c3cc(Cl)ccc3Oc3ccc(Cl)cc32)CC1 (stereo not given),inactive,–
C=C1CCCC2(C)CCC(C(C)(C)OC3OC(C)C(O)C(O)C3OC(=O)/C(C)=C\C)CC12 (stereo not given),inactive,–
CCc1c(Cl)c(O)c(Cl)c(O)c1C(=O)O[C@H]1[C@H](O)[C@H](OC)[C@H](OC/C2=C\C=C\C[C@H](O)/C(C)=C\[C@H](CC)[C@@H](O[C@@H]3OC(C)(C)[C@@H](OC(=O)C(C)C)[C@H](O)[C@@H]3O)/C(C)=C/C(C)=C/C[C@@H]([C@@H](C)O)OC2=O)O[C@@H]1C,inactive,–
